Data on eight compounds can be found in PubChem BioAssay (Tox21).

The structures appear in SMILES notation. “And” between values parts separate entries of the source, which are not always exact repeats. Equal entries are not always repeated. Results filed as inconclusive are left out. The source made the active and inactive calls. Unless noted, calls come from the whole dose curve; as a rule, active = well fitted curve in the direction sought with a large enough effect in the repeat runs; inconclusive = weak or mixed curves; inactive = no such curve, though single readings can be large; an effect the other way counts as inactive or inconclusive.

Assay [1] is described as follows: qHTS assay to identify small molecule antagonists of the thyroid receptor (TR) signaling pathway (AID 743065). Note: nearly all actives have a fitted effect of over 55% in size. Note: potency is the fitted concentration of half-maximal effect. The method, boiled down:
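GH3.TRE-Luc rat pituitary cells carrying two TR response elements driving luciferase were plated for 4 h, given compound plus 1 nM T3 (final), and incubated 23.5 h at 37 C. ONE-Glo luminescence measured reporter inhibition; CellTiter-Fluor fluorescence tracked cytotoxicity.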

Assay [2] has as its system thyroid hormone receptor (rat, GH3 cells). As to the kind of experiment: qHTS assay to identify small molecule agonists of the thyroid receptor (TR) signaling pathway (AID 743066; calls by dose curve).
In assay [3] the target is Estrogen receptor (Homo sapiens) (UniProt P03372). Briefly: qHTS assay to identify small molecule antagonists of the estrogen receptor alpha (ER-alpha) signaling pathway (AID 743069; active = well fitted curve in the direction sought with a large enough effect in the signal ratio in the repeat runs, not every such curve was filed as active; the % refers to the signal ratio). The method in brief: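 Estradiol-stimulated ER-alpha-UAS-bla HEK293 cells, 18 hr compound exposure at 37C. LiveBLAzer B/G substrate, 2 hr RT, fluorescence read.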
Assay [4] shares this target. As to the kind of experiment: qHTS assay to identify small molecule agonists of the estrogen receptor alpha (ER-alpha) signaling pathway (AID 743075; calls by dose curve;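 note: HEK293 GripTite cells with ER-alpha and UAS-driven beta-lactamase reporter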).
Assay [5] shares this target. Briefly: qHTS assay to identify small molecule agonists of the estrogen receptor alpha (ER-alpha) signaling pathway using the BG1 cell line (AID 743079). Note: nearly all actives have a fitted effect of over 20% in size. Note: potency is the fitted concentration of half-maximal effect.
The nature of assay [6]: qHTS assay to identify small molecule antagonists of the estrogen receptor alpha (ER-alpha) signaling pathway using the BG1 cell line (AID 743080; calls by dose curve;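 note: BG1 cells stimulated with 17beta-estradiol alongside compound; series mostly up to about 70 µM; nearly all actives have a fitted effect of over 25% in size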). The method, boiled down:
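Quantitative HTS on the Tox21 10K library: BG1 cells with endogenous ER-alpha and ERE-luciferase reporter, 17beta-estradiol stimulation, 21.5 h compound exposure, luminescence endpoint with parallel fluorescence cytotoxicity counter-read.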

The nature of assay [7]: qHTS assay to identify small molecule antagonists of the estrogen receptor alpha (ER-alpha) signaling pathway using the BG1 cell line - cell viability counter screen (AID 743081).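 Note: compound given together with 17beta-estradiol as the ER stimulus; series mostly up to about 70 µM; nearly all actives have a fitted effect of over 45% in size.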
For the next assay, the target named is Aromatase (Homo sapiens) (UniProt P11511). Briefly: qHTS assay to identify aromatase inhibitors (AID 743083). Note: series mostly up to about 70 µM; nearly all actives have a fitted effect of over 55% in size.
Assay [8] is described as follows: qHTS assay to identify aromatase inhibitors - cell viability counter screen (AID 743084).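 Note: cells stimulated with testosterone during compound exposure; nearly all actives have a fitted effect of over 55% in size.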 Note: potency is the fitted concentration of half-maximal effect.
Assay [9] deals with Aryl hydrocarbon receptor (Homo sapiens) (UniProt P35869). As to the kind of experiment: qHTS assay to identify small molecule that activate the aryl hydrocarbon receptor (AhR) signaling pathway (AID 743085).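 Note: HG2L7.5c1 human HepG2 liver cells with stably integrated DRE-driven firefly reporter; series mostly up to about 70 µM; nearly all actives have a fitted effect of over 15% in size.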 The method, boiled down: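 Steps: seed HepG2-AhR-luc cells; allow 5 h at 37C; pin-transfer test compound or vehicle; incubate 24 h at 37C; add viability dye (30 min, 37C) and read fluorescence; add luciferase substrate (30 min, RT) and read luminescence.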

A short description of assay [10]: qHTS assay to identify small molecule that activate the aryl hydrocarbon receptor (AhR) signaling pathway - cell viability counter screen (AID 743086). Note: nearly all actives have a fitted effect of over 45% in size. Note: potency is the fitted concentration of half-maximal effect. The method, boiled down:
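HepG2-AhR-luc (HG2L7.5c1) cells, 4000/well, were preincubated 5 h at 37C, exposed to compound in qHTS format for 24 hr at 37C, then given CellTiter-Fluor for 30 min; viability was read as fluorescence in the reporter wells.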

Assay [11] has as its target Peroxisome proliferator-activated receptor gamma (Homo sapiens) (UniProt P37231). Briefly: qHTS assay to identify small molecule agonists of the peroxisome proliferator-activated receptor gamma (PPARg) signaling pathway (AID 743094; active = well fitted activation curve with a large enough effect in the signal ratio in the repeat runs, not every such curve was filed as active; the % refers to the signal ratio). The method, boiled down:
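Beta-lactamase FRET fluorescence was the read-out after a 1 h room-temperature substrate step, following 17 h compound treatment at 37C of HEK293H cells expressing a UAS-driven bla reporter responsive to PPARg.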

For assay [12] the target is unchanged. As to the kind of experiment: qHTS assay to identify small molecule antagonists of the peroxisome proliferator-activated receptor gamma (PPARg) signaling pathway (AID 743191; calls by dose curve; note: nearly all actives have a fitted effect of over 30% in size; note: potency is the fitted concentration of half-maximal effect). The method in brief:
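GeneBLAzer PPARg UAS-bla HEK293H cells carrying a UAS-driven beta-lactamase reporter were plated at 3000 cells/well, preincubated 5 h at 37C, then given compound for 17 h at 37C; LiveBLAzer B/G FRET substrate was read after 1 h at room temperature.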

Assay [13] in a line: qHTS assay to identify small molecule antagonists of the peroxisome proliferator-activated receptor gamma (PPARg) signaling pathway - cell viability counter screen (AID 743194). Note: nearly all actives have a fitted effect of over 55% in size. Note: potency is the fitted concentration of half-maximal effect. The method, boiled down: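 PPARg-UAS-bla HEK293H cells were plated, rested 5 h at 37 C, then treated with compounds plus rosiglitazone (50 nM final) for 17 h at 37 C; viability was then read by CellTiter-Glo luminescence after 30 min at room temperature.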

A short description of assay [14]: qHTS assay for small molecule agonists of the antioxidant response element (ARE) signaling pathway (AID 743202; active = well fitted activation curve with a large enough effect in the signal ratio in the repeat runs, not every such curve was filed as active; the % refers to the signal ratio). The method, boiled down:
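Compounds delivered in DMSO to ARE-bla HepG2 cells (2,000 cells/well, pre-incubated 5 h) and left 16 h at 37 C. LiveBLAzer B/G FRET substrate then added for 2 h at RT before fluorescence reading.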

Assay [15] can be described thus: qHTS assay for small molecule activators of the heat shock response signaling pathway - cell viability counter screen (AID 743209). Note: nearly all actives have a fitted effect of over 50% in size. The method in brief:
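Luminescence from CellTiter-Glo, added after the beta-lactamase FRET read, gave the viability signal. Cells were HSE-bla HeLa treated with DMSO-dissolved compounds for 5 h at 37 C following overnight plating.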

A short description of assay [16]: qHTS assay for small molecule activators of the heat shock response signaling pathway (AID 743210; active = well fitted activation curve with a large enough effect in the signal ratio in the repeat runs, with a control signal flat, not every such curve was filed as active; the % refers to the signal ratio;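 note: HeLa cells with beta-lactamase reporter driven by heat shock elements; series mostly up to about 63 µM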). The method, boiled down:
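Reporter gene assay: HeLa cells stably bearing an HSE-bla construct, compound treatment 5 h at 37 C, LiveBLAzer substrate 2.5 h at RT, fluorescence intensity.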

A short description of assay [17]: qHTS assay to identify small molecule agonists of the peroxisome proliferator-activated receptor delta (PPARd) signaling pathway - cell viability counter screen (AID 743211). Note: nearly all actives have a fitted effect of over 55% in size. The method in brief:
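Viability of GeneBLAzer PPARd UAS-bla HEK293H cells was assessed after 17 h compound incubation at 37C, using CellTiter-Glo reagent added after the reporter read and luminescence recorded 30 min later.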

Assay [18] is described as follows: qHTS assay to identify small molecule antagonists of the estrogen receptor alpha (ER-alpha) signaling pathway - cell viability counter screen (AID 743074; calls by dose curve;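 note: HEK293 cells carrying ER-alpha-UAS-bla reporter stimulated with 17beta-estradiol; nearly all actives have a fitted effect of over 45% in size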).
A short description of assay [19]: qHTS assay for small molecule agonists of the antioxidant response element (ARE) signaling pathway - cell viability counter screen (AID 743203; calls by dose curve; note: nearly all actives have a fitted effect of over 55% in size; note: potency is the fitted concentration of half-maximal effect). The method, boiled down: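 HepG2 cells carrying ARE-driven beta-lactamase; 2,000 cells/well; 5 hrs plating; compound pinned from DMSO; 16 hrs 37C/5% CO2; CellTiter-Glo added; 30 min RT; luminescence.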

Sequence of Estrogen receptor (Homo sapiens) (P03372 whole entry, looked up): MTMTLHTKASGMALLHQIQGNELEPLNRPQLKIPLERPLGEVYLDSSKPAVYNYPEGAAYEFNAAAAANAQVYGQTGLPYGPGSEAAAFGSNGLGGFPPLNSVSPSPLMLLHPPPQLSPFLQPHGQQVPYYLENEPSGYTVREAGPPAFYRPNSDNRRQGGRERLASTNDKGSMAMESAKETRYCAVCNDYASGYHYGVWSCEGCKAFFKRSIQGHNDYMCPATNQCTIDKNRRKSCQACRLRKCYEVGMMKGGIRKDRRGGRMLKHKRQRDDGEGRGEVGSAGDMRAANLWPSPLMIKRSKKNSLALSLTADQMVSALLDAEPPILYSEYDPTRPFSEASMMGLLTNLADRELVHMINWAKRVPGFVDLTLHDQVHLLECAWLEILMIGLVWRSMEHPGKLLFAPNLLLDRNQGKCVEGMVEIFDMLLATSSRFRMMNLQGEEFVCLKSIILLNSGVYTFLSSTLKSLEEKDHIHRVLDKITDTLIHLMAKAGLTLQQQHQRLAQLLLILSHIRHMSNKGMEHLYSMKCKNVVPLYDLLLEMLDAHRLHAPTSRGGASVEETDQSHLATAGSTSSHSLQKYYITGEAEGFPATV
Sequence of Aromatase (Homo sapiens) (P11511 whole entry, looked up): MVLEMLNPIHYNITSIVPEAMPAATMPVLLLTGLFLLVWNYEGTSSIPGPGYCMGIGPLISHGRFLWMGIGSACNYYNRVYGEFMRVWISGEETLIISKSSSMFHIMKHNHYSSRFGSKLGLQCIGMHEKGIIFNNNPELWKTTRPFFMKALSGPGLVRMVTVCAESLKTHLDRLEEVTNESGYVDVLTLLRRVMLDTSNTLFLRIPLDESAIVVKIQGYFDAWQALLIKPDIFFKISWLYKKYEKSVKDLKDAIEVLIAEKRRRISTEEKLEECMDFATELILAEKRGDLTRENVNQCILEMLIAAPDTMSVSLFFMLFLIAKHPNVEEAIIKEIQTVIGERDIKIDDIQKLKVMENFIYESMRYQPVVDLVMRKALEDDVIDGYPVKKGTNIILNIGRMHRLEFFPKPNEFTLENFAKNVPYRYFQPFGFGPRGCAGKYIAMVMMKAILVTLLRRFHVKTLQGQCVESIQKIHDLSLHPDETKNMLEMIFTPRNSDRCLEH
Sequence of Aryl hydrocarbon receptor (Homo sapiens) (P35869 whole entry, looked up): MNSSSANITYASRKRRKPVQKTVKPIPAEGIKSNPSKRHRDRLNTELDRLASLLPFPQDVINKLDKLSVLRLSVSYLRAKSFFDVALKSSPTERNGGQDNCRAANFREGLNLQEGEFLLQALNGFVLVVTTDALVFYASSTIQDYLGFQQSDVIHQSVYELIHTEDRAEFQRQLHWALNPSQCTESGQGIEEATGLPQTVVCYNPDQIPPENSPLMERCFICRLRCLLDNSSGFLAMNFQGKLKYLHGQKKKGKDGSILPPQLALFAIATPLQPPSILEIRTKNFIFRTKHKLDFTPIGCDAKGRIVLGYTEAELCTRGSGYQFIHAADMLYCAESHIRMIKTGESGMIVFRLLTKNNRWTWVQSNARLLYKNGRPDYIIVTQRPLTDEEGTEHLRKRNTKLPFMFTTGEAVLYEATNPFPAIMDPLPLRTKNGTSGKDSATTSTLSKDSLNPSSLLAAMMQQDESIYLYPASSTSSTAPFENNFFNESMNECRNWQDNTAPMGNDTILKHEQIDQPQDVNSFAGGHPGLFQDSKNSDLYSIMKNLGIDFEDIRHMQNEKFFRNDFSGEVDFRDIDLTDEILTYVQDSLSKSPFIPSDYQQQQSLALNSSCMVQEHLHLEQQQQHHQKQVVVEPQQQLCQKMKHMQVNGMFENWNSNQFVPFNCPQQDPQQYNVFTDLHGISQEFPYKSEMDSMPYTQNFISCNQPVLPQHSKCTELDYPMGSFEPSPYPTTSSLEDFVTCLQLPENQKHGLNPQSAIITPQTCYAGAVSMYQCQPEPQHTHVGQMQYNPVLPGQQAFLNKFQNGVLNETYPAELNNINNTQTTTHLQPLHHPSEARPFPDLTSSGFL
Sequence of Peroxisome proliferator-activated receptor gamma (Homo sapiens) (P37231 whole entry, looked up): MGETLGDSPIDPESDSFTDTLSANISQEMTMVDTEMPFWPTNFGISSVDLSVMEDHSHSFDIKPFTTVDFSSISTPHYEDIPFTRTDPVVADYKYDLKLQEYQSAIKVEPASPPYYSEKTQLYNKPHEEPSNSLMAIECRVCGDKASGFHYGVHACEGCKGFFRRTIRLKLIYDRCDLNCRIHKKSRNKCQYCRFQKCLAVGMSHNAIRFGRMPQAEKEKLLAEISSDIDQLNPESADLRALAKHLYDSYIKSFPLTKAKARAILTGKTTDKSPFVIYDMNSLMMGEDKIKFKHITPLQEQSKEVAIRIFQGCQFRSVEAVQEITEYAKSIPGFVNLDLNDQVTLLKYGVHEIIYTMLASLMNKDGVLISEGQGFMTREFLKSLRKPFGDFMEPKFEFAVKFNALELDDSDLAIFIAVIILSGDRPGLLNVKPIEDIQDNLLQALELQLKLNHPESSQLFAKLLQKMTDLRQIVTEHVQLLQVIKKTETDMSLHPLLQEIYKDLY

For `O=C(O)CCCC(=O)O`, the Potency entry in assay [1], in assay [2], in assay [3], in assay [4], in [5] and in assay [6] was “inactive” throughout. In addition, the Potency entry (in [7]; with Aromatase (Homo sapiens); in assay [8]; in [9]; in [10]; in [12]) was “inactive” in each case. The Potency entry in [13], in assay [14], in assay [15] and in [17] was “inactive” in each case. Also, the result in [11] and in assay [16] was inactive.
In the case of `CCCOCCO`, the Potency result (in [1]; in assay [2]; in [18]; in [7]; with Aromatase (Homo sapiens); in assay [8]) was “inactive” throughout. Moreover, the Potency entry in [9], in [10], in [12], in assay [13], in assay [14] and in [19] was “inactive” in each case. For the same compound, the Potency entry in assay [15] was “inactive”. Also, the call in assay [11] and in assay [16] was inactive.
Turning to `CC(=O)Nc1ccc2c(c1)Cc1cc(NC(C)=O)ccc1-2`, the Potency result in assay [1], in assay [2], in [3], in assay [18], in assay [4] and in assay [7] was “inactive” each time. Further, the Potency result (with Aromatase (Homo sapiens); in assay [8]; in assay [9]; in assay [10]; in [12]; in [13]) was “inactive” each time. Besides, the Potency entry in assay [14], in assay [15] and in assay [17] was “inactive” throughout. For the same compound, the Potency in [5] is 9.66 µM (active) and 864 nM (active). Further, the compound was classed as inactive in assay [11] and in assay [16].
As to `COc1cc([C@H]2Oc3cc([C@H]4Oc5cc(O)cc(O)c5C(=O)[C@@H]4O)ccc3O[C@@H]2CO)ccc1O`, the Potency result in [1], in assay [2], in assay [18], in [4], in assay [5] and in assay [6] was “inactive” each time. The Potency result (in assay [7]; with Aromatase (Homo sapiens); in assay [8]; in assay [9]; in [10]; in assay [12]) was “inactive” each time. For the same compound, the Potency result in assay [13], in assay [19], in assay [15] and in assay [17] was “inactive” in each case. Also, the compound was classed as inactive in [11] and in assay [16].
In the case of `CCCCCCCCCCC(CO)CCCCCCCC` (configuration not stated), the Potency entry (in [1]; in [2]; in assay [18]; in assay [7]; in the assay with Aromatase (Homo sapiens); in assay [8]) was “inactive” each time. Besides, the Potency result in assay [9], in assay [10], in [13], in assay [14], in assay [19] and in [15] was “inactive” in each case. The compound was classed as inactive in assay [11] and in [16].
With `Cc1cccc(Nc2ccccc2C(=O)O)c1C`, the Potency in assay [1] is 21.1 µM (active) and 54.5 µM (active); in [12], 43.6 µM (active). The Potency result (in assay [2]; in assay [18]; in assay [7]; with Aromatase (Homo sapiens); in [8]; in assay [9]) was “inactive” throughout. Moreover, the Potency entry in [10], in assay [13] and in [15] was “inactive” throughout. For the same compound, the outcome in assay [16] was inactive.
For the compound `CN(C)CCCN1c2ccccc2Sc2ccc(Cl)cc21`, the Potency is 13.3 µM (active) and 15.4 µM (active) in [1]; 68.6 µM (active) in assay [8]; 30.6 µM (active) in assay [10]; 38.9 µM (active) and 26.6 µM (active) in [13]; 24.3 µM (active) and 29.8 µM (active) in [19]. The Potency entry (in assay [18]; in [7]; in the assay with Aromatase (Homo sapiens); in [9]; in assay [15]) was “inactive” in each case.
`C[N+](C)(C)CCO`: the Potency entry (in assay [2]; in [18]; in assay [6]; in assay [7]; with Aromatase (Homo sapiens); in [8]) was “inactive” throughout. In addition, the Potency result in [9], in assay [10], in [13], in assay [14] and in assay [15] was “inactive” each time. The call in [11] was inactive.
